We go through 6 compounds from PubChem BioAssay (NCATS).

A number with no mark means an inactive call. Inconclusive results are not listed. Activity calls are given as the source filed them. Unless noted, calls follow the shape of the dose curve; as a rule, active = well fitted curve in the direction sought with a large enough effect; inconclusive = small, poorly fitted or top-dose-only effect, or another doubt; inactive = no such curve, though single readings can be large; an effect the other way counts as inactive or inconclusive.

Test [1] concerns the target Lysosomal acid glucosylceramidase (Homo sapiens) (UniProt P04062). Put plainly: Glucocerebrosidase-p2 (AID 348; in the data active = potency below about 10 µM; also: potency is read from the fitted curve at half-maximal effect). To be noted: purified GBA, blue fluorogenic substrate, 40 min. The method, boiled down: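 Compounds titrated from 0.6 nM upwards against 0.2 nM enzyme in pH 5.9 citric acid/KH2PO4, taurocholate, tween-20; blue fluorogenic substrate 80 uM, 40 min room temperature, stopped and read Ex 365/Em 440 for AC50.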

A short description of test [2]: AP1 Signaling Pathway (AID 357; active = well fitted curve in either direction with a large enough effect, not every such curve was filed as active;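 also: ME-180 reporter cells stimulated with EGF at its EC50 level; % is scaled to controls: 0 for no effect and ±100 for the full control effect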). To be noted: ME-180 AP-1-bla reporter, EGF-induced, beta-lactamase ratio, 5 h; at 7.69 µM (top of the series) unless noted. The method, boiled down: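 Modulation of EGF-driven AP-1 transcription was assessed with a beta-lactamase reporter in ME-180 cells. Compound and EC50 EGF were co-incubated 5 hours at 37 °C before 2.5-hour CCF4 loading at room temperature and dual-emission reading.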

In test [3] the target is Cytochrome P450 1A2 (Homo sapiens) (UniProt P05177). Put plainly: p450-cyp1a2 (AID 410; calls by dose curve; also: potency is read from the fitted curve at half-maximal effect). To be noted: recombinant CYP1A2, luciferin-ME demethylation, luminescence; series mostly up to 57 µM. The method, boiled down: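 Inhibition was calculated relative to 57 uM furafylline (full inhibition). The reaction used human CYP1A2 at 20nM with Luciferin-ME at its Km, 100uM, driven by an NADPH-regenerating system for 60 min at room temperature.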
Sequence of Cytochrome P450 1A2 (Homo sapiens) (P05177 whole entry, looked up): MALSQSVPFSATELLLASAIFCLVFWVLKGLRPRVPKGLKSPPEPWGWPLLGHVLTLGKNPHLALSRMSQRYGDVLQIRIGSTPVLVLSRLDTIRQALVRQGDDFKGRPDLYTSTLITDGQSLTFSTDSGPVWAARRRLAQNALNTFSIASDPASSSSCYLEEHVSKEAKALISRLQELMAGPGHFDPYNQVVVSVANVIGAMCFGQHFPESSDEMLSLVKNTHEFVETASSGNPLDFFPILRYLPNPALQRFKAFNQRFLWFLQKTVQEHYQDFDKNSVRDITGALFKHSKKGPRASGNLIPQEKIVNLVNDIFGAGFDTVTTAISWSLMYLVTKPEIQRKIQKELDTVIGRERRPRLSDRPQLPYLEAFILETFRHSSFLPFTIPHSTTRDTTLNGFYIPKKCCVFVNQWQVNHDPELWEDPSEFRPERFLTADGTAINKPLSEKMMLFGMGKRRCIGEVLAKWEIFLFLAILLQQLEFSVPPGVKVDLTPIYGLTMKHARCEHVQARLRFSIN

Test [4] in a line: NFAT Signaling Pathway (AID 444; active = well fitted curve in either direction with a large enough effect, not every such curve was filed as active;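 also: carbachol stimulus at about its EC50 of 1 µM final; % is scaled to controls: 0 for no effect and ±100 for the full control effect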). The settings on record: Jurkat NFAT-bla M1, carbachol, beta-lactamase ratio, 5 h; at 7.69 µM (top of the series) unless noted. In outline:
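Read-out: CCF4 FRET ratio (460 nm/530 nm) after 1 h RT dye loading, used for %activity and AC50 from titration series. Cells: Jurkat NFAT-β-lactamase/M1 line, treated with compound plus 1 uM carbachol for 5 h, 37 °C.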

The nature of test [5]: Stat Signaling Pathway (AID 446; active = well fitted curve in either direction with a large enough effect, not every such curve was filed as active;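 also: ME-180 cervical cancer cells given 40 pM IL-6 alongside compound; SIE-controlled beta-lactamase reporter measured as 460/530 nm FRET emission ratio; % is scaled to controls: 0 for no effect and ±100 for the full control effect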). To be noted: ME-180 SIE beta-lactamase reporter, IL-6 stimulated, 5 h; at 7.69 µM (top of the series) unless noted. In outline:
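Screening format detects activators and inhibitors alike: ME-180 SIE-bla cells stimulated at 40 pM IL-6 for 5 hrs with compound, then dual-emission beta-lactamase read at 405 nm excitation.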

For test [6], the target named is Glucocorticoid receptor (Homo sapiens) (UniProt P04150). Description: GR-GFP Redistribution (AID 450;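 active = compounds whose dose series gives a full or clear partial fitted curve of increased nuclear translocation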; also: potency is read from the fitted curve at half-maximal effect). The settings on record: U2OS GR-GFP nuclear translocation, laser cytometry, 2 h.
Sequence of Glucocorticoid receptor (Homo sapiens) (P04150 whole entry, looked up, the tested form may be a part): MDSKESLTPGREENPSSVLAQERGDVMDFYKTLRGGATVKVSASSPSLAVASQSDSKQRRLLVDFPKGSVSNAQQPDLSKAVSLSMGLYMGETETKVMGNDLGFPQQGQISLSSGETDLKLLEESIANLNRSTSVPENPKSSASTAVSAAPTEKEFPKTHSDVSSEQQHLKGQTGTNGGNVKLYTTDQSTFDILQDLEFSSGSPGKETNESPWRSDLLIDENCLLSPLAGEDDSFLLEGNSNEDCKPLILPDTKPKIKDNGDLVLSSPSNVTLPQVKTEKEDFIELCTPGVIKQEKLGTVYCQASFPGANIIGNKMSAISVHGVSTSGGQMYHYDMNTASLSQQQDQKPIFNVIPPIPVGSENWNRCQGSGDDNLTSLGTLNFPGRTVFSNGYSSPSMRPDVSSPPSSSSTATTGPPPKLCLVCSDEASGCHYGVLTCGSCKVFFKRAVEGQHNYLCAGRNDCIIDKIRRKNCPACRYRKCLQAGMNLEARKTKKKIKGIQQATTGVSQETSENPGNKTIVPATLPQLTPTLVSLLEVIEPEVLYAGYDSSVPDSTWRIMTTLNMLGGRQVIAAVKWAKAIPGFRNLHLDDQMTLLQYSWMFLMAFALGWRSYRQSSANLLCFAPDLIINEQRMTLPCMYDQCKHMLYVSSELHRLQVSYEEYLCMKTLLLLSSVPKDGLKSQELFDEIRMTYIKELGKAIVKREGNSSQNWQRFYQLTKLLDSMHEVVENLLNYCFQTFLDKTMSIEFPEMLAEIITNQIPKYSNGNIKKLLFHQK
Test [7] has the same target. Description: GR-EFC Redistribution (AID 451; calls by dose curve; also: potency is read from the fitted curve at half-maximal effect). To be noted: CHO-K1 GR-EFC translocation, beta-gal luminescence, 2 h. The method, boiled down: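 Translocation of GR-ED fusion to nuclear EA restores b-gal, read by luminescence after 1 h room-temperature detection. Engineered CHO-K1 biosensor cells, 1,000/well, exposed 2 h at 37 C to titrations up to 46 uM final.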
In test [8] the target is Mitogen-activated protein kinase 10 (Mus musculus) (UniProt Q61831). Description: JNK3 AlphaScreen Assay (AID 530; active = well fitted curve in either direction with a large enough effect, not every such curve was filed as active;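 also: kinase came from lysate of stimulated human HepG2 cells; signal reports phosphorylation of biotinylated GST-cJun 1-79 at Ser73 with 10 µM ATP; % is scaled to controls: 0 for no effect and ±100 for the full control effect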). The settings on record: JNK3 lysate, c-Jun phosphorylation; series mostly up to 57.1 µM. In outline:
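Room-temperature AlphaScreen kinase assay; pre-activated HepG2 lysate as JNK3 source, biotin-GST-cJun(1-79) substrate, 10 uM ATP, compound 15 min preincubation.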
Background: Alpha assays give light when donor and acceptor beads are brought close together.

In test [9] the target is 3',5'-cyclic-AMP phosphodiesterase 4B (Homo sapiens) (UniProt Q07343). Put plainly: qHTS Assay for Inhibitors of PDE-IV (AID 607; active = well fitted activation curve with a large enough effect in the main read-out, with a control signal flat, not every such curve was filed as active; also: % of control where 0% means no effect). The settings on record: HEK293 ACTOne CNG channel cells, membrane potential fluorescence; series mostly up to 22.9 µM. The method, boiled down: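 The readout is membrane depolarisation from a cAMP-sensing CNG channel, detected with a potential dye at ex 535/em 590. Cells were HEK293-derived (endogenous PDE-IV) at 1000 cells/well, titrated up to 22.9 uM final.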
Sequence of 3',5'-cyclic-AMP phosphodiesterase 4B (Homo sapiens) (Q07343 whole entry, looked up): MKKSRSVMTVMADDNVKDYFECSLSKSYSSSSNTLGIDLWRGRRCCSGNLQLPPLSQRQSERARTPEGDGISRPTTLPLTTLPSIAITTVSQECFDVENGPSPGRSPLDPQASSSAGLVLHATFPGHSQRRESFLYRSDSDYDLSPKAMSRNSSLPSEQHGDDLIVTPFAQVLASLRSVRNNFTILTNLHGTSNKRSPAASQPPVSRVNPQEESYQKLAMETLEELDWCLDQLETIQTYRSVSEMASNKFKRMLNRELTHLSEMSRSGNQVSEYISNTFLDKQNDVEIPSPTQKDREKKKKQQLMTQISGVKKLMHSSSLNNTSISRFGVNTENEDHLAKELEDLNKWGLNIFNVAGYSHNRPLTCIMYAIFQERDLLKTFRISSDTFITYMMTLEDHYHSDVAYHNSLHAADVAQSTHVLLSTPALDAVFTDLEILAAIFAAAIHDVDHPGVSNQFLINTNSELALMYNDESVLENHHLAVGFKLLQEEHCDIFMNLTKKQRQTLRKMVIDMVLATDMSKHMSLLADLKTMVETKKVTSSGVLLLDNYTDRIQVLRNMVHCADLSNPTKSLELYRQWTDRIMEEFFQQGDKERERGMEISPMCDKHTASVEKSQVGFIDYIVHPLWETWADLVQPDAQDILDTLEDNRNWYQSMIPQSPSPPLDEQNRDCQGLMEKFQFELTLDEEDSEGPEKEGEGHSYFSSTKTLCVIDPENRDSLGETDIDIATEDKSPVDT
(In general: qHTS replaces the single test concentration by a dilution series.)

For test [10], the target named is Cytochrome P450 3A4 (Homo sapiens) (UniProt P08684). Put plainly: qHTS Assay for Inhibitors and Substrates of Cytochrome P450 3A4 (AID 884). Also: potency is read from the fitted curve at half-maximal effect; nearly all actives have a fitted effect of over 50% in size. To be noted: recombinant CYP3A4, Luciferin-PPXE luminescence; series mostly up to 57.1 µM. In outline: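 20 nM human CYP3A4 with 25 uM Luciferin-PPXE (at KM) in 200 mM KPO4, preincubated 10 min with compound; NADPH regeneration started a 60 min RT reaction. Luciferin detected by luminescence, normalized to 57 uM ketoconazole as full inhibition.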
Sequence of Cytochrome P450 3A4 (Homo sapiens) (P08684 whole entry, looked up): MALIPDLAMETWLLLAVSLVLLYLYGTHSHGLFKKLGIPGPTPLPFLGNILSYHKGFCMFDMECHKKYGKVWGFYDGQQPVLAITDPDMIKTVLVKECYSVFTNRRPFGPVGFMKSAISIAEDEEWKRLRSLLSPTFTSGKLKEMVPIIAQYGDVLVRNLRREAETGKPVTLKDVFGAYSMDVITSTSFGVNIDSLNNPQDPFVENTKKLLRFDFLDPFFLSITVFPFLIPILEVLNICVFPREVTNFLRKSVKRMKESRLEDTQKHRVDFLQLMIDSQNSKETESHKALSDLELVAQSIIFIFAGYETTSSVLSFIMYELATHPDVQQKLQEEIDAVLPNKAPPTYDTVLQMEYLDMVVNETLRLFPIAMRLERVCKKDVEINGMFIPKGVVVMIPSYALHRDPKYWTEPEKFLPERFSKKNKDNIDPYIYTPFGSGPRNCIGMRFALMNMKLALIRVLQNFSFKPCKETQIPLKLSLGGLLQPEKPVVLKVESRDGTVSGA

For test [11] the target is unchanged. Put plainly: qHTS Assay for Activators of Cytochrome P450 3A4 (AID 885). Also: nearly all actives have a fitted effect of over 65% in size. The settings on record: recombinant CYP3A4, Luciferin-PPXE luminescence, 60 min; series mostly up to 57.1 µM. The method, boiled down:
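Steps: enzyme/substrate mix dispensed; compound added, 10 min RT; NADPH regeneration solution added, 60 min RT; luciferin detection buffer stops reaction; 20 min later luminescence measured.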

For test [12], the target named is Cytochrome P450 2C19 (Homo sapiens) (UniProt P33261). Put plainly: qHTS Assay for Inhibitors and Substrates of Cytochrome P450 2C19 (AID 899). Also: potency is read from the fitted curve at half-maximal effect; nearly all actives have a fitted effect of over 60% in size. To be noted: recombinant CYP2C19, luciferin-H EGE luminescence; series mostly up to 57.1 µM. In outline: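 5nM enzyme + 10uM Luciferin-H EGE (=KM), 50mM KPO4; cpd pin-transferred, 10 min 37C; NADPH regen, 60 min 37C; stopped w/ luciferin detection reagent, 20 min; luminescence. Normalized to 57uM ketoconazole (AC100).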
Sequence of Cytochrome P450 2C19 (Homo sapiens) (P33261 whole entry, looked up): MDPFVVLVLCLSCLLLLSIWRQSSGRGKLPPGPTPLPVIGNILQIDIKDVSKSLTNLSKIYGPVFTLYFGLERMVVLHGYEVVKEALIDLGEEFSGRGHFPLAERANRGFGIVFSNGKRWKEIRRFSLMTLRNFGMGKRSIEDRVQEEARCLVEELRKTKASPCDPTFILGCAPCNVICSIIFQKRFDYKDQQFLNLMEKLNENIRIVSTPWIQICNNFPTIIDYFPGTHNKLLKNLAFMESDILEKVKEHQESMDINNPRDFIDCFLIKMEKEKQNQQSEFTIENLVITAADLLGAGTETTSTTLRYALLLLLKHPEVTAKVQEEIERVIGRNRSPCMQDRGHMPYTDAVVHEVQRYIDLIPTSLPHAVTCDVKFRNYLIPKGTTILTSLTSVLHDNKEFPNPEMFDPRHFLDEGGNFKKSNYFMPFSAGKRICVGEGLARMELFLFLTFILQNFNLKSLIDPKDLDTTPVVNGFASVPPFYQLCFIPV

For test [13], the target named is Dual specificity protein kinase CLK4 (Homo sapiens) (UniProt Q9HAZ1). Description: qHTS Assay for Inhibitors of CDC-like Kinase 4 (Kinase-Glo Assay) (AID 1770). Also: nearly all actives have a fitted effect of over 65% in size. Also: potency is read from the fitted curve at half-maximal effect. The settings on record: recombinant Clk4, Kinase-Glo ATP depletion luminescence; series mostly up to 66.7 µM. The method, boiled down:
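Inhibition was judged from remaining ATP, measured by Ultra-Glo luciferase bioluminescence after Clk4 (25 nM) had acted on RS peptide at 1 uM ATP for 4.5 hours, room temperature.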

Test [14] has the same target. Put plainly: qHTS Assay for Inhibitors of CDC-like Kinase 4 (ADP-FP Assay) (AID 1795). Also: nearly all actives have a fitted effect of over 60% in size. Also: potency is read from the fitted curve at half-maximal effect. The settings on record: Transcreener ADP fluorescence polarization; series mostly up to 50 µM. In outline: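 Inhibition of ADP formation by 6.25 nM Clk4 is measured using 1 uM ATP and 100 uM RS repeat peptide over one hour. Produced ADP displaces a fluorescent tracer from antibody, lowering polarization.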

For test [15], the target named is Ubiquitin carboxyl-terminal hydrolase 1 (Homo sapiens) (UniProt O94782). Description: Inhibitors of USP1/UAF1: Pilot qHTS (AID 504865).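 Also: rhodamine fluorescence freed from ubiquitin-rhodamine substrate followed over time; top concentration of the series differs between compounds; % is scaled to controls: 0 for no effect and ±100 for the full control effect; nearly all actives have a fitted effect of over 35% in size.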 The settings on record: purified USP1/UAF1, Ub-rhodamine cleavage fluorescence; series mostly up to 54.9 µM. The method, boiled down:
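Kinetic fluorescence assay: 1nM USP1/UAF1, 15 min compound preincubation, then 150nM Ub-Rho; 480/540 nm.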

Test [16] can be described thus: Primary qHTS for small molecule stabilizers of the endoplasmic reticulum resident proteome: Secreted ER Calcium Modulated Protein (SERCaMP) assay (AID 1508630). Also: % is scaled to controls: 0 for no effect and ±100 for the full control effect. To be noted: SH-SY5Y GLuc-SERCaMP (Gaussia luciferase released on ER calcium loss) secretion, thapsigargin, luminescence; series mostly up to 38.4 µM. The method, boiled down:
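GLuc-SERCaMP-expressing SH-SY5Y cells, pretreated 16 h with compound, are challenged with thapsigargin to empty ER calcium stores; after 4 h, coelenterazine is added directly to the medium and luminescence is imaged.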

Test [17] deals with Cytochrome P450 2C9 (Homo sapiens) (UniProt P11712). Description: qHTS Assay for Inhibitors and Substrates of Cytochrome P450 2C9 (AID 883). Also: potency is read from the fitted curve at half-maximal effect; nearly all actives have a fitted effect of over 60% in size. To be noted: recombinant CYP2C9, luciferin-H luminescence, 60 min; series mostly up to 57.1 µM. The method, boiled down:
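Inhibition of CYP2C9 is scored as loss of luminescence, with 57uM sulphaphenazole defining 100% inhibition. Substrate Luciferin-H is used at 100uM, equal to its KM; enzyme at 10nM in 25mM KPO4, 60 min at 37C with NADPH regeneration.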

Sequence of Dual specificity protein kinase CLK4 (Homo sapiens) (Q9HAZ1 whole entry, looked up): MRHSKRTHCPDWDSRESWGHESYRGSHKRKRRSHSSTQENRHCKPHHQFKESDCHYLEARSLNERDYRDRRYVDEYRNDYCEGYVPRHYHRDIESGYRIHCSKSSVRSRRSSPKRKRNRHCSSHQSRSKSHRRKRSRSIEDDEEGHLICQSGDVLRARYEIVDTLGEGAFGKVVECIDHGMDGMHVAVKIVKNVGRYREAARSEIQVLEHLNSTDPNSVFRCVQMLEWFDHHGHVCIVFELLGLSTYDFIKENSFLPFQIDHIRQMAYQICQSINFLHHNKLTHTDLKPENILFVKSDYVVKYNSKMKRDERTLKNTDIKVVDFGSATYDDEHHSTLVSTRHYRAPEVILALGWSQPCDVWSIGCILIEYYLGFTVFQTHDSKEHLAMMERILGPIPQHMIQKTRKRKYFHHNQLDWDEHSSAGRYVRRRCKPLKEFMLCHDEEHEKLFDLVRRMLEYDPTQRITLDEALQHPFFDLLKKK
Sequence of Lysosomal acid glucosylceramidase (Homo sapiens) (P04062 whole entry, looked up): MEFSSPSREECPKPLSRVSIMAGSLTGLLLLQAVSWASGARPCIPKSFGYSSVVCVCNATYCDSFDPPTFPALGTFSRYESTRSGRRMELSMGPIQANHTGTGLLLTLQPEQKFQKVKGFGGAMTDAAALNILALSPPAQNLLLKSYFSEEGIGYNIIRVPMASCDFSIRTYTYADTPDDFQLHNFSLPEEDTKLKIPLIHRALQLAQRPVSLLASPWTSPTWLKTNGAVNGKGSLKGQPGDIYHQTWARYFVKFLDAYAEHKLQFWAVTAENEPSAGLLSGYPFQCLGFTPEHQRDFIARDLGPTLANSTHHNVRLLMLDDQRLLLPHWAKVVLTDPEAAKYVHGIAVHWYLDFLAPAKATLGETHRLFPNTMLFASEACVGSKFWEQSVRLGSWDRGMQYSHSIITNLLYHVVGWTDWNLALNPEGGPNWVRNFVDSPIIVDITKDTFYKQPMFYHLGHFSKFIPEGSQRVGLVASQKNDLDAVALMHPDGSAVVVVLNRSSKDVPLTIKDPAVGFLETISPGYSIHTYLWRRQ
Sequence of Ubiquitin carboxyl-terminal hydrolase 1 (Homo sapiens) (O94782 whole entry, looked up): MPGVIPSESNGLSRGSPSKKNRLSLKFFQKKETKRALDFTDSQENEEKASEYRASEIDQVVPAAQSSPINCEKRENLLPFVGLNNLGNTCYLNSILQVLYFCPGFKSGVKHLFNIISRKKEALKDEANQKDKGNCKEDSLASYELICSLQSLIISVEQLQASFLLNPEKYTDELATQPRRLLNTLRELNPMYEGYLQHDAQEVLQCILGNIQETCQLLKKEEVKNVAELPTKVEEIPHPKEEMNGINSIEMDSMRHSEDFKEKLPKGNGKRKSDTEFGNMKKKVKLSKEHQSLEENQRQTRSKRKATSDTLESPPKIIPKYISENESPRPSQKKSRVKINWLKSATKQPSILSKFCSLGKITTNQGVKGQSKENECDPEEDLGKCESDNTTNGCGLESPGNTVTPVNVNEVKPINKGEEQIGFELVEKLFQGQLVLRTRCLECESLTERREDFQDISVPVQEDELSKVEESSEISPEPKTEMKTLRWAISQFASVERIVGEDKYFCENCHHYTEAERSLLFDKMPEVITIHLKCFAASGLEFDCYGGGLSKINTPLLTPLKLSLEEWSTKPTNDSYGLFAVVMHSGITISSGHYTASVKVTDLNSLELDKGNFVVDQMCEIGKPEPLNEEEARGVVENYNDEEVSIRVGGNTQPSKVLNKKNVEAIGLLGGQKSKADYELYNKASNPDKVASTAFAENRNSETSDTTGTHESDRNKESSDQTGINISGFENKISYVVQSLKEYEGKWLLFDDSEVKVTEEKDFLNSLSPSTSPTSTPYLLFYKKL

`N#Cc1cccc(-c2cncnc2NCc2cccnc2)c1`: the Potency in test [1] was more than 11.4 µM; in [3], 5.01 µM (active); in [6], more than 46 µM; in [7] it was more than 46 µM; in test [10], 1.26 µM (active); in test [12], 3.98 µM (active). In addition, the activity change, negative = inhibition in test [2] is 13%; in test [4], -3.61%. Moreover, the activity, negative = inhibition in test [5] is 6.63%. For the same compound, the Potency entry in [8], in test [9], in [11], in [13], in test [14] and in test [15] was “inactive” throughout. Further, in [16], the result was inactive.

`COc1cccc(Cn2c(=O)c(-c3cccs3)nc3cncnc32)c1`: the Potency in [1] was more than 11.4 µM; in [3], 5.01 µM (active); in test [6], more than 9.22 µM; in test [7] it was more than 46 µM; in test [17] it was 2.51 µM (active); in [10], 5.01 µM (active). Further, in test [12], the Potency was 5.01 µM (active). The activity change, negative = inhibition in test [2] was -13.8%; in test [4] it was -4.4%. Further, in [5], the activity, negative = inhibition was 0.799%. Also, the Potency result in test [8], in test [11], in [13], in test [14] and in test [15] was “inactive” each time. For the same compound, the result in test [16] was inactive.

With `CCNc1ncc2nc(-c3cn(C)c4ccccc34)c(=O)n(C[C@H]3CCCO3)c2n1`, the Potency in [1] was more than 11.4 µM; in test [3], 10 µM (active); in [6], more than 9.22 µM; in test [7] it was more than 46 µM. For the same compound, the activity change, negative = inhibition was -16.7% in test [2] and 16.3% in [4]. Besides, the activity, negative = inhibition in test [5] is 9.05%. Further, the Potency result in test [8], in [13], in test [14] and in [15] was “inactive” each time. In test [16], the outcome was inactive.

Regarding `Cc1nc2cnc(Oc3ccccc3)nc2n(C2CC2)c1=O`, the Potency in test [1] was more than 11.4 µM; in test [3], 10 µM (active); in test [6], more than 9.22 µM; in test [7], more than 46 µM. The results for the activity change, negative = inhibition in [2] and in [4] were -5.18% and -1.18%, respectively. Also, the activity, negative = inhibition in test [5] was -14.1%. Also, the Potency entry in [8], in [9], in [11], in [13], in test [14] and in [15] was “inactive” in each case. Besides, the result in test [16] was inactive.

For the compound `Cc1nc2cnc(Nc3ccccc3)nc2n(CCc2ccccc2)c1=O`, the Potency in [1] is more than 11.4 µM; in test [3], 2.51 µM (active); in [6], more than 9.22 µM; in test [7] it was more than 46 µM. Further, the figures for the activity change, negative = inhibition in test [2] and in test [4] were -7.04% and -9.65%, respectively. For the same compound, the activity, negative = inhibition in test [5] is -6.93%. Moreover, the Potency entry in test [8], in [9], in test [11], in test [13], in test [14] and in test [15] was “inactive” each time. The outcome in test [16] was inactive.

As to `COCCNc1nc(-c2cccc(NS(C)(=O)=O)c2)nc2ccccc12`, the Potency in [1] was more than 11.4 µM; in test [3], 3.16 µM (active); in [6], more than 46 µM; in test [7], more than 46 µM; in test [13], 11.2 µM (active); in test [14], 14.1 µM (active). The activity change, negative = inhibition in test [2] is -25.4%; in test [4] it was 22.3%. In [5], the activity, negative = inhibition was -10.1%. Moreover, the Potency entry in [8] and in test [11] was “inactive” each time. In addition, the result in test [16] was inactive.
